# Assay results: PubChem BioAssay
# Values without a mark were called inactive. Calls of active or inactive are those of the source.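 Rule for the calls: active = compounds that lower survival of DLD-1 colon cancer cells in the luminescence readout, no cutoff given; inactive = the rest.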
# Assay: decreased DLD-1 cellular survival, CellTiter-Glo luminescent readout, NPC compound collection, primary HTS (AID 1117346)
# Conditions: DLD-1 viability, CellTiter-Glo luminescence; at 20 µM (top of the series)
row,SMILES,viability decrease (inhibition)
1,O=c1c(-c2ccccc2)c1-c1ccccc1,64.3% (active)
2,COc1ccc(C(=O)NCc2ccc(OCCN(C)C)cc2)cc1OC,-7.9%
3,CC(C(=O)O)c1ccc(CC2CCCC2=O)cc1 (stereo not drawn),5.13%
4,CN1CCN(c2c(F)cc3c(=O)c(C(=O)O)cn4c3c2SCC4)CC1,0.6%
5,CN1CCN(C2=Nc3cc(F)ccc3Cc3ccccc32)CC1,-2.4%
6,Nc1c2c(nc3c1CCC3)CCCC2,-5.95%
7,CC(=O)NS(=O)(=O)c1ccc(N)cc1,-1.3%
8,C[C@H](NC(CCc1ccccc1)C(=O)O)C(=O)N1CCC[C@H]1C(=O)O (stereo partly drawn),-2.7%
9,O=C1c2cccc3c2[C@H](CCC3)CN1[C@@H]1CN2CCC1CC2,29.6%
10,CCOC(=O)C1=C(C)NC(C)=C(C(=O)OCC)C1c1ccccc1/C=C/C(=O)OC(C)(C)C,101% (active)
11,CCN1CCN(c2cc3c(cc2F)c(=O)c(C(=O)O)cn3C2CC2)CC1,-6.2%
12,CC1(C)S[C@@H]2[C@H](N=CN3CCCCCC3)C(=O)N2[C@H]1C(=O)O,-12.8%
13,CC(=O)OCC(=O)NCCCOc1cccc(CN2CCCCC2)c1,-31.7%
14,Clc1ccc2c(c1)CCc1cccnc1C2=C1CCNCC1,30%
15,CCc1c(C)[nH]c2c1C(=O)C(CN1CCOCC1)CC2 (stereo not drawn),-11%
16,COc1cc(C)nc(-n2nc(C)cc2OC)n1,-17.2%
17,COc1cc(C(=O)NC2CCCNC2)cc(OC)c1OC (stereo not drawn),15.8%
18,CC(C)(C(=O)c1cccnc1)c1cccnc1,-9.4%
19,CC(Oc1c(Cl)cccc1Cl)C1=NCCN1 (stereo not drawn),61.6% (active)

row,SMILES,viability decrease (inhibition)
1,CN(C)CC[C@@H](c1ccc(Br)cc1)c1ccccn1,10.2%
2,OCc1cccnc1,7.3%
3,CC(C)(C)C(O)/C=C/c1ccc2c(c1)OCO2 (stereo not drawn),-1.3%
4,COC(=O)C1=C(C)NC(C)=C(C(=O)O[C@@H]2CCCN(Cc3ccccc3)C2)[C@@H]1c1cccc([N+](=O)[O-])c1,101% (active)
5,COc1cc(C)c(Cc2cnc(N)nc2N)cc1OC,-5.75%
6,CCN1CC(CCN2CCOCC2)C(c2ccccc2)(c2ccccc2)C1=O (stereo not drawn),4.2%
7,COC(=O)C1=C(C)NC(C)=C(C(=O)OCC(C)C)C1c1ccccc1[N+](=O)[O-] (stereo not drawn),86.2% (active)
8,COc1cc2c(cc1OC)C(=O)C(CC1CCN(Cc3ccccc3)CC1)C2 (stereo not drawn),38.5%
9,COc1ccc(CN2CCN(C(c3ccc(F)cc3)c3ccc(F)cc3)CC2)c(OC)c1OC,101% (active)
10,Cc1cccc(C)c1NC(=O)C(C)N (stereo not drawn),-5.7%
11,NCC1CCC(C(=O)Oc2ccc(CCC(=O)O)cc2)CC1 (stereo not drawn),3.17%
12,CCCN1CCCC[C@H]1C(=O)Nc1c(C)cccc1C,6.9%
13,CC(C)(O)c1ccccc1CC[C@@H](SCC1(CC(=O)O)CC1)c1cccc(/C=C/c2ccc3ccc(Cl)cc3n2)c1,102% (active)
14,CC(=O)Nc1ccc(CC(=O)O)cc1,-2.4%
15,CCN(CC)CCNC(=O)c1cc(Cl)c(N)cc1OC,6%
16,NC1CCN(c2nc3c(cc2F)c(=O)c(C(=O)O)cn3-c2ccc(F)cc2F)C1 (stereo not drawn),-39.1%
17,C[C@H]1COc2c(C3(N)CC3)c(F)cc3c(=O)c(C(=O)O)cn1c23,24.9%
18,CN(C)CC[C@@H](c1ccc(Cl)cc1)c1ccccn1,-3.4%
19,COCc1c(C(C)C)nc(C(C)C)c(/C=C/[C@@H](O)C[C@@H](O)CC(=O)O)c1-c1ccc(F)cc1,98.6% (active)
